# Hits are enriched below; roughly 1.6% of the tested compounds scored in any of these assays.
# PME-1 inh – PME-1 inhibitors via competitive probe labeling, primary screen, biochemical, fluorescence polarization, FP-Rh probe, HTS. inhibition, % at 5.9 µM. AID 2130, 2009. Protein phosphatase methylesterase 1 (Homo sapiens), Q9Y570. 0.53% of 320,000 active. recombinant PME-1;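 active = inhibition above the campaign mean of all compounds plus 3 SD, cut at about 26% in these data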;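 note: competitive labeling of PME-1 active site by serine hydrolase directed probe; 0% = PME-1 with DMSO and 100% = wells lacking PME-1 enzyme; inhibitors block probe labeling so polarization falls and inhibition rises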
# LYPLA1 inh – LYPLA1 inhibitors, primary screen, counter-screen for PME1 inhibitor project, biochemical, fluorescence polarization, FP-Rh probe ABPP | Acyl-protein thioesterase 1 (Homo sapiens), O75608 | recombinant LYPLA1 | inhibition, % at 5.9 µM | 0.16% of 320,000 active | AID 2174, 2009;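 active = inhibition above the mean of all tested compounds plus 3 SD, set per campaign, cut at about 14% in these data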;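 note: inhibitors block serine hydrolase probe labeling of LYPLA1 so polarization falls; 0% = enzyme with DMSO and 100% = wells lacking LYPLA1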
# MEX-5 binding – MEX-5 zinc finger RNA-binding disruptors – biochemical, C. elegans, fluorescence polarization, MLPCN library, primary screen; activity score (negative = inhibition of binding), % at 10 µM; AID 1832, 2009; MEX-5/FITC-TCR2 RNA binding; active compounds read low; 0.38% of 300,000 active; Zinc finger protein mex-5 (Caenorhabditis elegans), Q9XUB2;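 active = inhibition past about -25% in most replicates, and total fluorescence under double the plate's negative control median, limit read from the data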;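 note: 0% = DMSO and -100% = 5 µM competing unlabeled TCR2 RNA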
# LYPLA2 counter – LYPLA2 inhibitors, primary screen, counter-screen for PME1 inhibitor project, biochemical, fluorescence polarization, FP-Rh probe ABPP. Acyl-protein thioesterase 2 (Homo sapiens), O95372. recombinant LYPLA2. inhibition, % at 5.9 µM. 0.38% of 320,000 active;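 active = inhibition above the screen-wide mean plus 3 SD, limit set per campaign, cut at about 26% in these data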;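 note: 0% = LYPLA2 with DMSO and 100% = wells lacking LYPLA2 enzyme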
# PREPL inh – PREPL enzyme inhibitors, primary screen, biochemical, fluorescence polarization | Prolyl endopeptidase-like (Homo sapiens), Q4J6C6 | recombinant PREPL, fluorescence polarization activity-based probe | inhibition, % at 5.96 µM | 0.68% of 320,000 active | AID 2751, 2010;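 note: 0% = enzyme with DMSO and 100% = wells lacking enzyme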
# Target sequence (Q4J6C6 whole entry, looked up): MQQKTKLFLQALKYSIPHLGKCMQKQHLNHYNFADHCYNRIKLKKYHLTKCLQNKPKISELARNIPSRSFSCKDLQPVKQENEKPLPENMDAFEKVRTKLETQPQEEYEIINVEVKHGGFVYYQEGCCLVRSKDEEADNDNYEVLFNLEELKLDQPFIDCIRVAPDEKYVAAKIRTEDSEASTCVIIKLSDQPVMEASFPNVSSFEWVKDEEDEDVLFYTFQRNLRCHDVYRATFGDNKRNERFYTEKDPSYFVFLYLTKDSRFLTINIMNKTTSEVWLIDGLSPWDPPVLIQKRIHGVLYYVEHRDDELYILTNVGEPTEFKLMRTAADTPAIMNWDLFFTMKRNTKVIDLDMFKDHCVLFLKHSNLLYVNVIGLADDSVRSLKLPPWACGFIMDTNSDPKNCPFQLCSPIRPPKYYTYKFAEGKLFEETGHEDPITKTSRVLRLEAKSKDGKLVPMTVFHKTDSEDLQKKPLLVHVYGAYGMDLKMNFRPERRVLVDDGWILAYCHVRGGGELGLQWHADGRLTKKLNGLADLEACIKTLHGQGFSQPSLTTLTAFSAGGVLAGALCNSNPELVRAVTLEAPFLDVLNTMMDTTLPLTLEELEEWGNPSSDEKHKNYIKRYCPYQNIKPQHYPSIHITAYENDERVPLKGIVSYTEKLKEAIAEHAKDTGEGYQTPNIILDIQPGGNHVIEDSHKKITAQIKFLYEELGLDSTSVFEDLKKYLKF
# Fam108B inh – mouse Fam108B serine hydrolase inhibitors, primary screen, counter-screen for RBBP9 inhibitor project, biochemical, fluorescence polarization; inhibition, % at 9.51 µM; 0.33% of 300,000 active; recombinant Fam108B, FP-Rh probe fluorescence polarization;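 active = inhibition above the screen mean inhibition plus 3 SD, computed separately per campaign, cut at about 18% in these data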;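 note: inhibitors lower polarization as less probe binds the enzyme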
# PREPL confirm – human PREPL enzyme inhibitors, confirmation, biochemical, fluorescence polarization; shares compounds with PREPL inh; AID 2803, 2010; 67% of 2,000 active; inhibition, % at 5.96 µM; recombinant PREPL, fluorescence polarization activity probe;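 note: 0% = protein with DMSO and 100% = wells lacking protein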
# The depositor's hits bear a star; / = no result shown. Cut-off read from the data, not from the text of the source, unless noted: active = inhibition above about 43%; inactive = the rest.
SMILES,PME-1 inh,LYPLA1 inh,MEX-5 binding,LYPLA2 counter,PREPL inh,Fam108B inh,PREPL confirm
COc1cc2c(cc1NC(=S)Nc1ccccc1C)oc1ccccc12,6,-3,-2,-5,28,5,/
N#CCCN(C(=O)COC(=O)CSc1ccc(Cl)cc1)c1ccccc1,/,/,/,/,50*,/,39
COc1ccc(COC(=O)Nc2cc3c(C(F)(F)F)nn(C)c3s2)cc1,-1,-7,3,-4,45*,-2,36
O=S(=O)(Nc1ccc(Cc2ccncc2)cc1)c1ccc(Cl)c(Cl)c1,10,2,-1,-1,-9,3,/
CCOc1ccc(/C=N/Nc2ccc(Cl)nn2)c(O)c1,1,-6,2,0,-12,-1,/
COCCN1C=C2C(=O)C(C)(OC(=O)CCC(=O)OC)C(=O)C(Br)=C2C=C1c1ccc(OC)cc1 (stereo not drawn),4,-1,-18,3,64*,3,36
COc1ccc(C)cc1Nc1n[n+](-c2ccccc2)c(-c2ccc(OC)c(OC)c2OC)s1,3,3,4,-2,53*,6,60*
Cc1c(C(=O)N2CCN(Cc3ccc4c(c3)OCO4)CC2)sc2ncnc(N3CCN(c4ccccc4)CC3)c12,3,0,-2,5,45*,4,48*
CCc1ccccc1NC(=O)CN1CCN(C(=O)c2cccc(-n3cnnn3)c2)CC1,-2,-2,/,-2,65*,/,6
COc1ccccc1NS(=O)(=O)c1ccc(C)c(C(=O)NCC2(N(C)C)CCCCC2)c1,-1,-2,/,2,-10,/,/
Cc1ccc(C(=O)O)cc1NC(=S)NC(=O)c1ccc(-c2ccc(Cl)cc2)o1,0,2,1,6,3,-13,/
Cc1cc(NC(=O)CSc2nnc(-c3ccncc3)n2N)ccc1Br,-4,-3,2,0,6,-5,/
O=C(O)CCC(=O)N1c2ccccc2NC2=C(C(=O)CC(c3ccc(F)cc3)C2)C1c1ccc([N+](=O)[O-])o1 (stereo not drawn),-4,0,-2,4,18,-1,/
COc1ccc(C(=O)c2coc3ccc(O)c(CN4CCOCC4)c23)cc1,-4,2,2,2,53*,-3,57*
O=C(COC(=O)c1ccc([N+](=O)[O-])s1)Nc1ccc(F)cc1,8,2,/,5,5,/,/
NC(=O)C1CC(=O)N(c2ccc(OCc3ccc(Cl)cc3Cl)cc2)C1 (stereo not drawn),2,6,-2,-1,47*,1,43
Cc1c(CCC(=O)N2CCC[C@H]2C(=O)O)c(=O)oc2cc3oc4c(c3cc12)CCCC4,-2,-4,2,-5,26,-3,/
CCN1C(=O)[C@H]2[C@@H](c3ccc(-c4ccc(OC)cc4)cc3)N3CCC[C@@]3(C(=O)OC)[C@H]2C1=O,-2,-3,1,1,47*,-1,37
CCOC(=O)N1CCN(C(=O)CCS(=O)(=O)c2cc3c(cc2Cl)NC(=O)CO3)CC1,-4,2,1,2,14,-2,/
Nc1nn(-c2ccccc2)c(N)c1N=Nc1ccc2c(c1)OCO2,13,-1,1,1,60*,14,60*
CSC1=NCCN1C(=O)Cc1ccc(-c2ccccc2)cc1,-4,-5,0,-3,9,-5,/
C[C@H](CO)N1C[C@H](C)[C@@H](CN(C)S(=O)(=O)c2ccc(F)cc2)Oc2ccc(NC(=O)Nc3ccc4c(c3)OCO4)cc2C1=O,/,/,/,/,45*,/,48*
COC(=O)N/N=C/c1ccccc1OCc1ccccc1,-1,0,2,0,-1,1,/
CCC1Sc2ccc(S(=O)(=O)CCC(=O)Nc3ccc(NC(C)=O)cc3)cc2NC1=O (stereo not drawn),5,-1,2,2,5,1,/
Cc1ccc(CNc2ccc3c(c2)ncn3C(C)(C)C)cc1,6,1,1,2,49*,5,46*
SMILES,PME-1 inh,LYPLA1 inh,MEX-5 binding,LYPLA2 counter,PREPL inh,Fam108B inh,PREPL confirm
O=c1c2ccccc2nc(/C=C/c2cc(Br)ccc2O)n1CCO,14,-9,0,-16,-1,-3,/
c1cncc(CNc2ccc3c(c2)OCO3)c1,8,-1,-10,-8,44*,3,52*
CC(C)OC(=O)c1cc2c(ccn2-c2ccc(F)cc2)n1CC(=O)N1CCN(C(=O)c2ccco2)CC1,-1,-2,1,-2,47*,-1,48*
Cc1nc2ccc([N+](=O)[O-])cc2c(=O)n1Cc1cccc(Br)c1,7,-2,1,-2,45*,-2,34
Cc1ccc(OCCC(=O)OCC(=O)N2CC(=O)Nc3ccccc32)cc1,4,-1,/,2,-35,/,/
CN1c2ccccc2Oc2nnc(N3CCN(Cc4ccccc4)CC3)cc21,10,-2,-1,1,46*,6,37
CC(C)N(c1ccccc1)c1ccc(NC(=O)COC(=O)CCN2C(=O)c3cccc([N+](=O)[O-])c3C2=O)cc1,6,-6,-3,4,59*,9,60*
O=C(O)c1ccccc1-n1c(-c2ccccc2)cc2c1CCCC2=O,-3,-2,-1,-11,0,1,/
Cc1cccc(Oc2coc3cc(OC(=O)c4cccs4)ccc3c2=O)c1,1,3,-1,16,34,-6,/
O=C([O-])c1ccccc1-[n+]1c(-c2ccccc2)cc(-c2ccccc2)cc1-c1ccccc1,0,8,-2,6,56*,7,46*
Cn1c(NN)nc2ccccc2c1=O,0,1,4,7,45*,2,26
CCN(CC)CCCN1C=C2C(=O)C(C)(OC(=O)CCc3ccccc3)C(=O)C=C2C=C1c1ccc(C#N)cc1 (stereo not drawn),7,-1,-3,7,43*,4,30
COc1ccccc1/C=C/C=N\N1CCN(Cc2ccccc2Cl)CC1,5,3,/,10,17,4,/
Cc1oc2cc3oc(=O)c(CCC(=O)NCCC(=O)O)c(C)c3cc2c1C,-6,-6,-1,-13,-1,-2,/
Cc1ccc(-c2nc(Nc3cccc(O)c3)c3ccccc3n2)cc1,-9,-28,1,-32,3,1,/

# Screening data deposited in PubChem BioAssay by several laboratories.
